From PubChem
CHX counter – counter-screen for Shiga toxin inhibitors: cycloheximide protein synthesis inhibition; cell reporter, cycloheximide protein synthesis inhibition counterscreen; max response, %; actives 12% (n = 300,000); in the data active = max response mostly above about 13%, no sharp cut-off; inactive = mostly below about 14%; also: read at 38.3 µM for the half of the compounds with a filed dose; 0% is about no effect
Shiga toxin inh – blocks Shiga toxin action in Vero cells | actives 9.2% (n = 290,000) | inhibition, % at 38.7 µM | AID 2315 | Vero cells, Shiga toxin protein synthesis inhibition reporter; in the data active = inhibition mostly above about 28%, no sharp cut-off; inactive = mostly below about 43%; also: 0% is about no effect
Tb PYK inh – blocks Trypanosoma brucei pyruvate kinase; Q57TT1; TbPYK enzyme, Kinase-Glo Plus ATP luminescence, 45 min; Potency, µM (highest dose often 76.8 µM), for the others: at the highest dose activity, negative = inhibition, usual class: inhibitors; actives 0.12% (n = 410,000); AID 624173; also: potency is read from the fitted curve at half-maximal effect; % is scaled to controls: 0 for no effect and ±100 for the full control effect; nearly all actives have a fitted effect of over 50% in size
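Quantitative HTS: titrated library compounds versus trypanosomal pyruvate kinase in TEA buffer (pH 7.2) containing KCl, MgCl2, BSA and Tween-20. Reactions were initiated with ADP, 130 uM final. Kinase-Glo Plus luminescence was read after 45 min at RT.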
RE007 growth inh – less growth of the S. pombe RE007 Vpr strain; S. pombe RE007 Vpr strain, BacTiter-Glo ATP luminescence, 24 h; AID 651644; actives 0.21% (n = 360,000); Potency, µM (highest dose often 92.2 µM), inactives show top-dose activity change, negative = less growth, most hits filed as inhibitors; active = well fitted falling curve with a large enough effect; inconclusive = small, poorly fitted or top-dose-only effect; inactive = no such curve, though single readings can be large or run the other way; also: potency is read from the fitted curve at half-maximal effect; % is scaled to controls: 0 for no effect and ±100 for the full control effect; nearly all actives have a fitted effect of over 50% in size
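Fission yeast RE007 carrying one integrated HIV-1 vpr copy, seeded at OD 0.01 in PMG+AL medium with 23 nL pinned compound. Grown 24 h at 30 degrees; viability read by BacTiter-Glo luminescence after 5 min.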
LmPK inhibitor – inhibitors of Leishmania mexicana pyruvate kinase | purified LmPK, Kinase-Glo ATP luminescence, 1 h | Potency, µM (doses to about 57.5 µM), for the others: at the top dose activity change, negative = inhibition, usual class: inhibitors | actives 0.37% (n = 290,000) | AID 1721; also: potency is read from the fitted curve at half-maximal effect; % is scaled to controls: 0 for no effect and ±100 for the full control effect
Target sequence (Q27686 whole entry, looked up): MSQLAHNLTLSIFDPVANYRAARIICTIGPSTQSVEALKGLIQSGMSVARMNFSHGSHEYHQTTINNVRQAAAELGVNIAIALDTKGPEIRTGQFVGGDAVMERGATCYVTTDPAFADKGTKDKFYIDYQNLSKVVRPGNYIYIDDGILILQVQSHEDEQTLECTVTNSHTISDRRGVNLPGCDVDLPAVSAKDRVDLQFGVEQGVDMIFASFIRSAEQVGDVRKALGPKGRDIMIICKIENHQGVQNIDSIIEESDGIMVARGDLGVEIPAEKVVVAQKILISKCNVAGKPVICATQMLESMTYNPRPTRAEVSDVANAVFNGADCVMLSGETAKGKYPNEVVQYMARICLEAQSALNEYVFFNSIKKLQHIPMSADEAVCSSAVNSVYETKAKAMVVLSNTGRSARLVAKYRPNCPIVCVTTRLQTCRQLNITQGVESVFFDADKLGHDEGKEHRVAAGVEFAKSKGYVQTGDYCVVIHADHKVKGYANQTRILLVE
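qHTS format; LmPK 0.1 nM; substrates PEP 0.5 mM and ADP 0.1 mM. One-hour room-temperature incubation, then coupled luciferase luminescence; 0.5 nM enzyme wells mark activation.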
Giardia FBPA inh – blocks Giardia fructose-bisphosphate aldolase activity | purified Giardia FBPA | actives 0.71% (n = 290,000) | AID 2451 | Potency, µM (titrated, usually from 59.6 µM), without a hit: at the top dose activity, negative = inhibition, most hits filed as inhibitors | A8B2U2; also: potency is read from the fitted curve at half-maximal effect; % is scaled to controls: 0 for no effect and ±100 for the full control effect; nearly all actives have a fitted effect of over 55% in size
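40 nM FBPA preincubated 10 min at RT with compound (up to 57.5 uM final), then substrate plus GAPDH/TPI/NAD/arsenate coupling and diaphorase/resazurin added. Fluorescence read after 20 min at RT, 525/598 nm.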
* marks the source's active call; other numbers are inactive results; [ ] = remark or other dose. The full list was thinned out, with hits kept by preference. Unless noted, calls follow the shape of the dose curve; as a rule, active = well fitted curve in the direction sought with a large enough effect; inconclusive = small, poorly fitted or top-dose-only effect, or another doubt; inactive = no such curve, though single readings can be large; an effect the other way counts as inactive or inconclusive.

`Cc1cc(C)c(C)c(OCC(=O)O/N=C(\N)c2ccccn2)c1` gave CHX counter 22, Shiga toxin inh 32, Tb PYK inh -4%, RE007 growth inh -26%, LmPK inhibitor -1% and Giardia FBPA inh -1%.
`C/C(=N\OC(=O)c1ccc(Cl)c(Cl)c1)c1sc(C)nc1C` gave CHX counter -3, Shiga toxin inh -7, Tb PYK inh -4%, RE007 growth inh 0%, LmPK inhibitor -1% and Giardia FBPA inh 0%.
`Cc1ccc(-c2nnc(SCC(=O)N3CCCc4ccccc43)o2)cc1` gave Tb PYK inh 2%.
`CCCC[C@]12Cc3ccccc3C(O1)c1c(cc(-c3ccccc3)oc1=O)O2` gave CHX counter 13, Shiga toxin inh active, LmPK inhibitor -7%[11.5 µM] and Giardia FBPA inh 2µM*.
For Cc1cccc(CCNC(=O)c2cccc(N3CCCC3=O)c2)c1 the results were CHX counter 44*, Shiga toxin inh 75*, Tb PYK inh 2%, RE007 growth inh -8% and LmPK inhibitor -2%.
`CSc1ncc(C(=O)Nc2ccccc2)cn1` gave CHX counter -2, Shiga toxin inh -2, Tb PYK inh -6%, RE007 growth inh 0%, LmPK inhibitor -4% and Giardia FBPA inh 5%.
`CCn1c(=O)c2c(n3c(=S)[nH]nc13)-c1ccccc1CC21CCCCC1` gave CHX counter -6, Shiga toxin inh -3, Tb PYK inh inconclusive, RE007 growth inh 0%, LmPK inhibitor 14µM* and Giardia FBPA inh 5%.
For COc1ccc(C(=O)OCCCN(C)C)cc1OC the results were CHX counter 45*, Shiga toxin inh 18, Tb PYK inh -1%, RE007 growth inh 0%, LmPK inhibitor -7% and Giardia FBPA inh -2%.
`CCC(=O)Nc1cccc(C(=O)/C=C/c2ccccc2)c1` gave CHX counter 25*, Shiga toxin inh 38, Tb PYK inh -5%, RE007 growth inh -37%, LmPK inhibitor -1% and Giardia FBPA inh -1%.
`COc1ccccc1/C=C/C=C1\Oc2c(ccc(O)c2CN2CCN(CCO)CC2)C1=O` gave CHX counter 32*, Shiga toxin inh active, Tb PYK inh -3%, RE007 growth inh -1%, LmPK inhibitor -4% and Giardia FBPA inh -18%.
`Cc1ccc(C(=O)N2CCCC(CCC(=O)NCc3ccccc3F)C2)cn1` (stereo unspecified) gave CHX counter 21*, Shiga toxin inh 27, Tb PYK inh -8%, RE007 growth inh 4% and LmPK inhibitor -3%.
For Cc1cccc(NC(=O)NNC(=O)c2nn(C)cc2Br)c1 the results were CHX counter 11, Shiga toxin inh 20, Tb PYK inh 2%, RE007 growth inh 24%, LmPK inhibitor -1% and Giardia FBPA inh 7%.
For CCOc1ccccc1N(CC(=O)Nc1cccnc1)S(=O)(=O)c1ccc(C)cc1 the results were CHX counter 50*, Shiga toxin inh 160*, Tb PYK inh 4%, RE007 growth inh -8%, LmPK inhibitor -4% and Giardia FBPA inh 0%.
For O=C1C2CC=CCC2C(=O)N1c1ccc(NCCc2ccc(Cl)cc2)c([N+](=O)[O-])c1 (stereo unspecified) the results were CHX counter -3, Shiga toxin inh 6, Tb PYK inh -5%, RE007 growth inh 10%, LmPK inhibitor -2% and Giardia FBPA inh 0%.
Screening O=C(COC(=O)c1ccc2ncsc2c1)Nc1ncc(Cl)cc1Cl returned CHX counter 37*, Shiga toxin inh 9, Tb PYK inh 3%, RE007 growth inh 2%, LmPK inhibitor -5% and Giardia FBPA inh 23%.
Cc1csc2ncc(C(=O)Nc3ccon3)c(=O)n12 was read as CHX counter 1, Shiga toxin inh 9, Tb PYK inh -6%, RE007 growth inh -5%, LmPK inhibitor -6% and Giardia FBPA inh 2%.
O=C(Nc1cccc(O)c1)c1ccc(NC(=O)C2CCCO2)cc1 (stereo unspecified) was read as CHX counter 47*, Shiga toxin inh 110*, Tb PYK inh 6%, RE007 growth inh -5%, LmPK inhibitor -9% and Giardia FBPA inh 3%.
Screening O=C(CSc1nnc(COc2ccccc2Cl)o1)Nc1ccccc1 returned Tb PYK inh -6% and RE007 growth inh -1%.
For CCOc1ccc(N/C=C/C(=O)c2ccc3ccccc3c2)c([N+](=O)[O-])c1 the results were CHX counter 15, Shiga toxin inh 34, Tb PYK inh -5%, RE007 growth inh -1%, LmPK inhibitor -6% and Giardia FBPA inh 10%.
Screening O=C(NN=Cc1ccc(OC(F)F)cc1)c1ccc(NS(=O)(=O)c2cccs2)cc1 returned Tb PYK inh -7% and RE007 growth inh 1%.
COc1ccc(N2CCN(CCN3C(=O)c4ccccc4C3=O)CC2)cc1 was read as CHX counter -4, Shiga toxin inh 1, Tb PYK inh -7%, RE007 growth inh -10% and LmPK inhibitor 1%.
Screening C/C(=N\NC(=O)c1cc(O)ccc1O)c1cccc(NC(=O)c2ccc(Cl)cc2)c1 returned CHX counter 47*, Shiga toxin inh 78*, Tb PYK inh -20%, RE007 growth inh 3% and LmPK inhibitor 1%.
`Cc1cn(CC(=O)N[C@H](C)c2cccc3ccccc23)c(=O)[nH]c1=O` gave Tb PYK inh 3% and RE007 growth inh -6%.
Screening CNC(C)C#Cc1ccc2oc3cccc(OC)c3c(=O)c2c1 (stereo unspecified) returned CHX counter 36*, Shiga toxin inh 45*, Tb PYK inh -8%, RE007 growth inh -8%, LmPK inhibitor -9% and Giardia FBPA inh 1%.
For CC(C)CCNC(=O)C1CC(c2cccc(F)c2)=NO1 (stereo unspecified) the results were CHX counter 1, Shiga toxin inh -3, Tb PYK inh 3%, RE007 growth inh -10%, LmPK inhibitor -1% and Giardia FBPA inh 7%.
`O=C(Nc1nc2ccccc2[nH]1)c1ccccc1O` gave CHX counter 37*, Shiga toxin inh 97*, Tb PYK inh 4%, RE007 growth inh 6%, LmPK inhibitor -12% and Giardia FBPA inh 8%.
`Cc1[nH]c2ccccc2c1N=Nc1cccc(C(=O)O)c1` gave CHX counter 58*, Shiga toxin inh 108*, Tb PYK inh -9%, RE007 growth inh 24%, LmPK inhibitor -2% and Giardia FBPA inh 13%.
`COCCNC(=O)C(=O)Nc1ccc2nc3n(c(=O)c2c1)CCCCC3` gave Tb PYK inh 1%.
Screening Cc1ccc(S(=O)(=O)NCC(=O)NCC(=O)OCc2c(F)cccc2Cl)cc1 returned CHX counter 13*, Shiga toxin inh 49, Tb PYK inh -4%, RE007 growth inh 13%, LmPK inhibitor 2% and Giardia FBPA inh inconclusive.
